Results filed as inconclusive are left out. More than one record can exist for a structure, and the calls need not agree. Activity calls are given as the source filed them. How the source made its calls: active means hit-call score of the fitted dose curve at least 0.9, where 1 is the maximum; inconclusive means response in the unintended direction; inactive means score below 0.9.
test: Tanguay_ZF_120hpf_TR_legacy: (Legacy) Oregon State University Tanguay Lab 120 Hour Post-fertilization zebrafish Assay for Touch Response (AID 2283667)
Method: Tanguay_ZF_120hpf_legacy is a whole embryo, multiplexed endpoint assay using zebrafish larvae exposed for 120 hours post fertilization on a 96-well plate.Tanguay_ZF_120hpf_TR_legacy is one of one assay component(s) measured or calculated from the Tanguay_ZF_120hpf_legacy assay. It is designed to make measurements of zebrafish development as detected with brightfield microscopy of developing zebrafish embryos.Data from the assay component Tanguay_ZF_120hpf_TR_legacy was analyzed into 1 assay endpoints. This assay endpoint, Tanguay_ZF_120hpf_TR_legacy, was analyzed in the positive analysis fitting direction relative to DMSO as the negative control and baseline of activity. Using a type of morphology reporter, gain-of-signal activity can be used to understand changes in developmentals as they relate to the whole embryo. To generalize the intended target to other relatable targets, this assay endpoint is annotated to the zebrafish development intended target family, where the subfamily is embryonic functional response.
Zebrafish husbandry: Tropical 5D wild-type adult zebrafish were housed in at an approximate density of 1000 per 100 gallon tank at the Sinnhuber Aquatic Research Laboratory, Oregon State University, Corvallis, OR. Each tank was kept at standard laboratory conditions of 28C on a 14-h light/10-h dark photoperiod in fish water consisting of reverse osmosis water supplemented with a commercially available salt (Instant Ocean). Spawning funnels were placed into the tanks the night prior, and embryos were collected and staged. […] Ten microliters of each row of dilution plate 2 was added to 2 exposure plates. The final DMSO concentration used was 0.64% (vol/vol). Thirty-two embryos were also exposed to 5uM trimethyltin chloride (positive control). Plates were sealed to prevent evaporation and foil covered to reduce light exposure and kept in a 28C incubator. Embryos were statically exposed until 120 hpf. At 24 hpf, embryos were assessed for photomotor response using a custom photomotor response analysis tool (PRAT) and for developmental toxicity endpoints (MO24: mortality at 24 hpf, DP: developmental progression, SM: spontaneous movement, and NC: notochord distortion). At 120 hpf, locomotor activity was measured using Viewpoint Zebralab and assessed for 18 endpoints. Zebrafish acquisition and analysis program (ZAAP), a custom program designed to inventory, acquire, and manage zebrafish data, was used to collect developmental endpoints as either present or absent (i.e., binary responses were recorded). If mortality occurred for an embryo (at either 24 or 120 hpf), the non-mortality endpoints were not measured.

Compound	outcome	AC50
CS/C(C)=N/OC(=O)N(C)SN(C)C(=O)O/N=C(\C)SC	inactive	–
C#CCOS(=O)OC1CCCCC1Oc1ccc(C(C)(C)C)cc1 (stereo not given)	inactive	–
COc1ccc(C(c2ccc(OC)cc2)C(Cl)(Cl)Cl)cc1	inactive	–
CCCCOC(=O)c1ccccc1C(=O)OCCCC	inactive	–
COP(=S)(OC)Oc1nc(Cl)c(Cl)cc1Cl	–	97.7 µM (active)
CON(C)C(=O)Nc1ccc(Cl)c(Cl)c1	inactive	–
CCON=C(CC)C1=C(O)CC(c2c(C)cc(C)cc2C)CC1=O (stereo not given)	inactive	–
CCOC(=O)C(Cl)Cc1cc(-n2nc(C)n(C(F)F)c2=O)c(F)cc1Cl (stereo not given)	–	17 µM (active)
CCCCC(CC)COC(=O)c1ccccc1C(=O)OCC(CC)CCCC (stereo not given)	inactive	–
CC1COC(Cn2cncn2)(c2ccc(Oc3ccc(Cl)cc3)cc2Cl)O1 (stereo not given)	inactive	–
Cc1ccc(-c2c(Cl)nc(C#N)n2S(=O)(=O)N(C)C)cc1	inactive	–
C=CCC1=C(C)C(OC(=O)C2C(C=C(C)C)C2(C)C)CC1=O (stereo not given)	inactive	–
CCNc1nc(Cl)nc(NC(C)C)n1	inactive	–
N#Cc1nn(-c2c(Cl)cc(C(F)(F)F)cc2Cl)c(N)c1S(=O)C(F)(F)F (stereo not given)	inactive	–
N#Cc1cc(Br)c(O)c(Br)c1	inactive	–
OC(c1ccc(Cl)cc1)(c1cncnc1)c1ccccc1Cl (stereo not given)	inactive	–
COC(=O)C=C(C)OP(=O)(OC)OC	inactive	–
CCOP(=S)(OCC)SCn1c(=O)oc2cc(Cl)ccc21	inactive	–
Oc1ccccc1-c1ccccc1	inactive	–
COC(=O)N(OC)c1ccccc1COc1ccn(-c2ccc(Cl)cc2)n1	inactive	–

Compound	outcome	AC50
CC(C)(C)c1ccc(CSc2cnn(C(C)(C)C)c(=O)c2Cl)cc1	inactive	–
C=CCC1=C(C)[C@@H](OC(=O)[C@@H]2[C@@H](C=C(C)C)C2(C)C)CC1=O	inactive	–
CC(C)C1(C)N=C(c2nc3ccccc3cc2C(=O)O)NC1=O (stereo not given)	inactive	–
CN(C)C(=S)SSC(=S)N(C)C	–	3.26 µM (active)
Cc1cc(Cl)ccc1OCC(=O)O	inactive	–
O=C(O)c1nc(Cl)ccc1Cl	inactive	–
O=C(Nc1ccccc1)Nc1ccnc(Cl)c1	inactive	–
COC(=O)C(C)Oc1ccc(Oc2ccc(Cl)cc2Cl)cc1 (stereo not given)	inactive	–
CCCCNC(=O)n1c(NC(=O)OC)nc2ccccc21	–	19.2 µM (active)
CCCC1COC(Cn2cncn2)(c2ccc(Cl)cc2Cl)O1 (stereo not given)	–	9.51 µM (active)
CC1=C(C(=O)Nc2ccccc2)SCCO1	inactive	–
C=CC1(C)OC(=O)N(c2cc(Cl)cc(Cl)c2)C1=O (stereo not given)	inactive	–
CCOc1cc(Oc2ccc(C(F)(F)F)cc2Cl)ccc1[N+](=O)[O-]	inactive	–
N#CC(CCc1ccc(Cl)cc1)(Cn1cncn1)c1ccccc1 (stereo not given)	inactive	–
O=C(O)COc1nc(Cl)c(Cl)cc1Cl	inactive	–
CCCCNC(=O)OCC#CI	inactive	–
CO/C=C(/C(=O)OC)c1ccccc1Oc1cc(Oc2ccccc2C#N)ncn1	inactive	4.04 µM (active)
CCNc1nc(Cl)nc(NCC)n1	inactive	–
CCc1nn(C)c(C(=O)NCc2ccc(C(C)(C)C)cc2)c1Cl	inactive	–

From PubChem BioAssay (EPA / NIEHS)
